PubChem BioAssay (EPA / NIEHS)
Several values for one entry are separate records, joined by “and”; a condition that tells them apart may be missing. Identical values can stand only once. Records with an inconclusive call do not appear. Activity calls are given as the source filed them. The calls were made as follows, unless noted: active = hit-call score of the fitted dose curve at least 0.9, where 1 is the maximum; inconclusive = response in the unintended direction; inactive = score below 0.9.

Key:
[1] = ACEA_ER_80hr: ACEA Biosciences xCELLigence Real-Time Cell Analysis on Estrogen Receptor Agonism for Proliferation (AID 2282667); conditions: T47D proliferation, impedance (xCELLigence), 80 h
How it was run: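 T-47D cells monitored by electrical impedance (xCELLigence) with compound present throughout; 80 h timepoint, positive-direction fitting versus DMSO. Eight-point 1:4 dilutions from 100 uM final, duplicate plates.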

[2] = APR_HepG2_CellCycleArrest_24hr: Apredica 24-hour HepG2 Assay for Cell Cycle Arrest (AID 2282905; active = hit-call score of the fitted dose curve at least 0.9, where 1 is the maximum; inactive = score below 0.9;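 also: cell cycle arrest scored as ratio of 2N to 4N nuclear DNA content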); conditions: imaging, actives raise or lower the signal
How it was run: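 HepG2 cells were exposed to compounds at 0.39–200 uM (ten concentrations, duplicate) in 0.5% v/v DMSO for 24 hr. After formaldehyde fixation and Triton permeabilization, Hoechst 33342-stained nuclei were imaged at 20x; DNA content was quantified, with bidirectional fitting against DMSO.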

Compound	AC50 [1]	outcome [2]	outcome [1]	AC50 [2]
C[C@]12CCC(=O)C=C1CC[C@@H]1[C@@H]2CC[C@]2(C)C(=O)CC[C@@H]12	50 µM (active) and 9.92 µM (active)	inactive	–	–
ClC1=C(Cl)[C@]2(Cl)[C@@H]3[C@H]4C[C@H]([C@@H]5O[C@H]45)[C@@H]3[C@@]1(Cl)C2(Cl)Cl	50 µM (active)	inactive	–	–
Cc1ccccc1O	–	inactive	inactive	–
C=CC(=O)NCNC(=O)C=C	–	inactive	inactive	–
COc1ccc(O)c(C(C)(C)C)c1	1.95 µM (active)	inactive	–	–
CCCCCCOC(=O)c1ccccc1C(=O)OCCCCCC	–	inactive	inactive	–
C1CC2OC2CC1C1CO1 (configuration not stated)	–	inactive	inactive	–
O=S(=O)(O)C(F)(F)C(F)(F)C(F)(F)C(F)(F)C(F)(F)C(F)(F)F	–	inactive	inactive	–
Cc1cccc([N+](=O)[O-])c1	–	inactive	inactive	–
COS(=O)(=O)OC	–	inactive	inactive	–
CCOC(=O)C(O)(c1ccc(Cl)cc1)c1ccc(Cl)cc1	–	–	inactive	54.1 µM (active)
Clc1ccc(Cl)cc1	–	inactive	inactive	–
CCC(C)(c1ccc(O)cc1)c1ccc(O)cc1	285 nM (active) [middle of 4 runs]	inactive	–	–
CCC(C)c1cc([N+](=O)[O-])cc([N+](=O)[O-])c1O (configuration not stated)	–	–	inactive	49.6 µM (active)
Cc1ccccc1[N+](=O)[O-]	–	inactive	inactive	–
ClC1=C(Cl)[C@]2(Cl)[C@@H]3[C@@H](Cl)[C@H]4O[C@H]4[C@@H]3C1(Cl)C2(Cl)Cl	–	–	inactive	80.1 µM (active)
CO/C=C(/C(=O)OC)c1ccccc1COc1cccc(C(F)(F)F)n1	20.2 µM (active)	inactive	–	–
Clc1ccc(C(Cl)(Cl)Cl)cc1	–	inactive	inactive	–
CCOCCOC(C)=O	–	inactive	inactive	–
Cc1cc(-c2ccc(N)c(C)c2)ccc1N	27 µM (active) and 9.92 µM (active)	inactive	–	–
Nn1cnnc1	60.3 µM (active)	inactive	–	–
